Measured values taken from PubChem BioAssay (NCI).
This is part of a sample that, as a whole, favours compounds with a hit. Of some 83,000 tested, about 20% had one in any assay.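 Single-concentration screen, 48 h exposure, 96-well plates. Endpoint: percent growth. Below 10 = active.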 Active and inactive are the calls of the source.

Each compound was assayed on IGROV1 ovarian (assay: NCI-60 one-dose screen, 48 h (100 = growth as untreated, 0 = no growth, -100 = all killed)). Conditions: 10 µM unless noted.
Description: Growth inhibition of the IGROV1 human tumor cell line is measured as a screen for anti-cancer activity. Cells are grown in 96 well plates and exposed to the test compound for 48 hours. Compounds are tested at a single concentration, which is 10^-5 M for most compounds. The reported endpoint is percent growth (GI% or GIPRCNT), where numbers from 0 - 100% represent growth inhibition, and numbers from -100% - 0 represent cell death. For example, a value of 40 represents 60% growth inhibition. A value of 0 means no net growth occurred over the course of the experiment. A value of -40 indicates 40% of cells at the beginning of the experiment died by the end of the experiment. A value of -100 means all cells are dead at the end of the experiment.
NCI-60 Human Tumor Cell Lines Screen was performed using the standard one-dose NCI protocol, which is described in more detail at https://dtp.cancer.gov/discovery_development/nci-60/default.htm.
Compounds with GIPRCNT values below 10 were considered active. Activity score was based on GIPRCNT using the following formula: […]
Score is 0 for GIPRCNT values of 100 or above, 50 for GIPRCNT values of 0, and 100 for GIPRCNT values of -100.

Row | SMILES | growth
1 | Cc1ccc2c(n1)C(=O)C(Cl)=C(Nc1cccc(C(C)C)c1)C2=O | 22.1% (inactive)
2 | COc1cc(/C=C/C(=O)c2cc(OC)c(OC)c(OC)c2)ccc1OCc1ccc(F)cc1 | 40.7% (inactive)
3 | COc1ccc(COc2ccc(/C=C3/C(=O)Nc4cc(Cl)ccc43)cc2)cc1 | 92.4% (inactive)
4 | N#Cc1ccc(C(=O)CSc2nc(Nc3ccc(S(N)(=O)=O)cc3)c3ccccc3n2)cc1 | 110% (inactive)
5 | CC(C)(C)OC(=O)N1C(=O)c2c(c3c4ccccc4[nH]c3c3ccc4ccccc4c23)C1=O | 52.7% (inactive)
6 | C[C@@H]1CN(c2ccc3ncc(C#Cc4cncc(C(=O)Nc5ccc(CN6CCN(C)CC6)c(C(F)(F)F)c5)c4)n3n2)C[C@H](C)O1 | -5.72% (active)
7 | NC(=O)c1c(NC(=O)c2ccc(C3CCCCC3)cc2)sc2c1CCC(=O)C2 | 24.7% (inactive)
8 | Nc1cc(-c2c[nH]c3ccc(F)cc23)nc2cc(-c3c[nH]c4ccc(F)cc34)nn12 | 94.8% (inactive)
9 | COc1ccc(-c2csc(N/N=C/c3c(-c4ccc(S(C)(=O)=O)cc4)nc4ccccn34)n2)cc1 | 115% (inactive)
10 | C[C@@H](Nc1c(C#N)cnc2ccc(-c3cnc(N)nc3)cc12)c1ccccc1 | -32.6% (active)
11 | COC(=O)C1CN(S(=O)(=O)/N=C2\NC(=O)NC2=C(Cl)Cl)C1 | 109% (inactive)
12 | C#Cc1nc(C2=C(C)C(O)/C(=N/O)C2)cs1 (stereo not given) | -41.6% (active)
13 | Cc1c(Nc2nnc(SCC(=O)Nc3sc4c(c3C#N)CCCC4)s2)c(=O)n(-c2ccccc2)n1C | 104% (inactive)
14 | O=C(CCCN1C(=O)/C(=C/c2ccccc2F)SC1=S)N1CCOCC1 | 84.4% (inactive)
15 | CN(C)c1ccc(/C=C2\Cc3c(F)ccc(Br)c3C2=O)cc1 | 56.5% (inactive)
16 | O=C(CCN1C(=O)/C(=C/c2ccccc2F)SC1=S)N1CCOCC1 | 61.9% (inactive)
17 | O=C(Oc1ccc2ccc(=O)oc2c1)c1ccc(Cl)cc1 | 104% (inactive)
18 | C=C1CC[C@H]2[C@@](C)(CCC3OC(c4ccc(OCc5cn(C6CC(OC(C)=O)C(OC(C)=O)C(COC(C)=O)O6)nn5)cc4)OC[C@]32C)[C@@H]1/C=C/C1=CCOC1=O (stereo not given in full) | 89.2% (inactive)
19 | CCOC(=O)c1sc(NCC(=O)Nc2cccc([N+](=O)[O-])c2)c(C(=O)OCC)c1C | -41% (active)
20 | Cc1ccccc1NC(=O)/C=C/c1ccc(OCCOc2ccc3c(C)cc(=O)oc3c2)cc1 | 103% (inactive)

Row | SMILES | growth
21 | C#Cc1nc(C2=C(C)C(O)CC2)cs1 (stereo not given) | 5.36% (active)
22 | COC1CCN(Cc2ccc3c(NNC(=O)c4cnccn4)nc4cc(F)ccc4n23)C1 (stereo not given) | 24.2% (inactive)
23 | O=c1/c(=C\c2ccc(-c3ccccc3)o2)sc2nc(-c3ccccc3)nn12 | 103% (inactive)
24 | CCCC(=O)NC(c1cccc(N(C)C)c1)c1cc(C)c2cccnc2c1O (stereo not given) | 40% (inactive)
25 | NS(=O)(=O)c1cccc(Nc2nc(SCC(=O)c3ccc([N+](=O)[O-])cc3)nc3ccccc23)c1 | 16.6% (inactive)
26 | COc1cccc(NC2=CC(=O)C(C)=C(C)C2=O)c1 | 40% (inactive)
27 | Cn1ccnc1C(=O)/C=C/c1ccc(NC(=O)Nc2ccccc2)cc1 | 19.2% (inactive)
28 | CCOC(=O)c1c(Nc2ccccc2)nn2c(N)c(C#N)c(-c3ccc(OC)cc3)nc12 | 85.5% (inactive)
29 | C#Cc1nc(C2=C(C)C(OC(C)=O)/C(=N/OC(C)=O)C2)cs1 (stereo not given) | -59% (active)
30 | COc1cc(-c2nc3ccc(-c4nnc(SCC(=O)Nc5ccc(C(C)=O)cc5)o4)cc3[nH]2)cc(OC)c1OC | 99.3% (inactive)
31 | CN(C)c1ccc(-c2c(NC(C)(C)C)nc3c(OCCc4ccccc4)cccn23)cc1 | 23.3% (inactive)
32 | COc1ccc(/C=N/Nc2ccnc3cc(Cl)ccc23)cc1Cl | -59.5% (active)
33 | O=C1c2c(c3c4cccnc4[nH]c3c3ccc4ccccc4c23)C(=O)N1CCO | 67.7% (inactive)
34 | Cn1cc(-c2cc(N)n3nc(-c4cn(C)c5ccc(Br)cc45)cc3n2)c2cc(Br)ccc21 | 76.4% (inactive)
35 | CCOC(=O)c1c(Nc2ccccc2)nn2c(N)c(C#N)c(-c3ccc(Cl)cc3)nc12 | 70.5% (inactive)
36 | Nc1ncc(-c2ccc3ncnc(N4CCc5cc(F)c(Cl)cc54)c3c2)cc1CO | -54.7% (active)
37 | COc1ccc(-c2nc3ccc(-c4nnc(SCC(=O)Nc5ccc(C(C)=O)cc5)o4)cc3[nH]2)cc1 | 107% (inactive)
38 | CCOC(=O)c1c(NC(=O)c2cccc(C(F)(F)F)c2)sc2cc(O)ccc12 | 75.7% (inactive)
39 | N#Cc1nc(-c2ccccc2)oc1N1CCC(CO)C1 (stereo not given) | 93.1% (inactive)
40 | Nc1cc(-c2c[nH]c3ccccc23)nc2cc(-c3c[nH]c4ccccc34)nn12 | 57.2% (inactive)
